Caspase-1 inhib – blocks human caspase-1 allosterically or competitively; P29466; Caspase-1 enzyme, Ac-WEHD-AFC fluorogenic rate; Potency, µM (highest dose often 57.5 µM), for the others: at the highest dose activity change, negative = inhibition, most hits filed as inhibitors; 75,000 tested, 0.03% active;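 further: plate controls were vehicle for no effect and no substrate for full effect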
Target sequence (P29466 120-297 limits assumed): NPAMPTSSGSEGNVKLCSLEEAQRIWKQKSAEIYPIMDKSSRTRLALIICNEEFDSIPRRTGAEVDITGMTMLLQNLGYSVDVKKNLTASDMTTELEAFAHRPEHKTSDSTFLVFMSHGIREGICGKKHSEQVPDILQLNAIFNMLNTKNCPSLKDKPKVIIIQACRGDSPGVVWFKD
Target sequence (P29466 317-404 limits assumed): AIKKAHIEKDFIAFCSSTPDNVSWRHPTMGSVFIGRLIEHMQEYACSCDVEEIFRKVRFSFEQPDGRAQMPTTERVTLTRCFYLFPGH
PK Bst – modulators of Bacillus stearothermophilus pyruvate kinase; AID 361; Potency, µM; 51,000 tested, 1.2% active; purified pyruvate kinase, luminescence ATP production; ribose 5-phosphate activator present at AC10; in the data active means potency below about 11 µM; inconclusive means mostly about 12 µM to 25 µM;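 the screen sought inhibitors and activators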;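 further: scaled between full activation by ribose 5 phosphate and full inhibition by luteolin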
HEK293 cAMP ctrl – counter-screen for TSHR agonists: cAMP increase in parental HEK293. parental HEK293 CNG cAMP sensor, membrane potential fluorescence. Potency, µM (titrated, usually from 57.1 µM), without a hit: top-dose activation, most hits filed as activators. 73,000 tested, 2.5% active. AID 938; further: % of control where 0% means no effect; nearly all actives have a fitted effect of over 55% in size
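Parental HEK 293 cells stably expressing a cAMP-gated CNG channel were loaded with membrane potential dye containing 100 uM RO 20-1724 for 60 min. Compound added for 30 min; depolarization read as fluorescence intensity at 590 nm.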
TSHR ag – activates the human thyroid stimulating hormone receptor; HEK293-CNG-TSHR cells (CNG channel as cAMP sensor), membrane potential dye, cAMP; 73,000 tested, 0.48% active; Potency, µM (titrated, usually from 57.1 µM), without a hit: at the top dose activation, usual class: activators; active means well fitted activation curve with a large enough effect in the main read-out, with a control signal flat, not every such curve was filed as active; inconclusive means small, poorly fitted or top-dose-only effect, or a change in a side signal; inactive means no such curve, though single readings can be large or run the other way; % of control where 0% means no effect;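 further: the control signal comes from parental cells without the receptor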
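cAMP rise detected as CNG-channel membrane depolarization by fluorescent dye (emission 590 nm), 30 min after compound, following 60 min dye loading containing 100 uM RO 20-1724 at room temperature. Cells: TSHR/CNG HEK 293, with parental CNG HEK 293 as control.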
GBA mod – human lysosomal glucosylceramidase modulation. Potency, µM. P04062. 48,000 tested, 1.1% active. AID 360. purified enzyme, resorufin glucoside fluorescence (screen aimed at inhibitors), 20 min; in the data active means potency below about 15 µM; inconclusive means mostly about 16 µM to 33 µM;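 further: the screen sought inhibitors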
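Normal human glucocerebrosidase (0.2 nM final) was assayed with resorufin β-D-glucopyranoside (30 uM final) in 50mM citric acid/KH2PO4, 10mM sodium taurocholate, 0.01% tween-20, pH 5.9. Compounds were titrated; fluorescence (Ex 548, Em 600) read after 20 min at RT.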
Caspase-7 inhib – caspase-7 (human) inhibition, allosteric or competitive. 75,000 tested, 0.02% active. AID 889. Potency, µM (doses to about 57.5 µM), for the others: at the highest dose activity change, negative = inhibition, usual class: inhibitors. recombinant caspase-7, Ac-DEVD-AFC fluorescence rate; active means well fitted inhibition curve with a large enough effect in the main read-out, with a control signal flat, not every such curve was filed as active; inconclusive means small, poorly fitted or top-dose-only effect, or a change in a side signal; further: % of control where 0% means no effect
* hit, by the source's call; i = inactive; ? = inconclusive; . = not tested or not shown; [ ] = remark or other dose. An excerpt weighted towards active compounds, which were near 4% of everything screened. Unless noted, the call rests on the fitted dose curve; in most records, active means well fitted curve in the direction sought with a large enough effect; inconclusive means small, poorly fitted or top-dose-only effect, or another doubt; inactive means no such curve, though single readings can be large; an effect the other way counts as inactive or inconclusive. Potency means the concentration at half of the fitted maximal effect.

SMILES	Caspase-1 inhib	PK Bst	HEK293 cAMP ctrl	TSHR ag	GBA mod	Caspase-7 inhib
c1cn(-c2cc(-c3ccc4c(c3)OCO4)ncn2)cn1	-8%	.	9%	11%	.	?
COc1ccc(C(=O)N2CCC3(CC2)CN(c2ccncc2)C3)cc1	-3%	.	12%	3%	.	5%
O=C(O)CCSCc1ccccc1	0%[11.5 µM]	.	2%[11.4 µM]	-2%[11.4 µM]	.	1%[11.5 µM]
CCCCCCCCC/C=C/CC1CC(=O)OC1=O (stereo unspecified)	-1%	.	?	?	.	-2%
COC(=O)[C@@]1(Cc2ccccc2)[C@H]2c3cc(C(=O)N4CCCC4)n(Cc4ccccn4)c3C[C@H]2CN1C(=O)c1ccccc1	-2%	.	3.2µM*	?	.	-3%
CCOn1c(=O)c(=O)n(OCc2ccccc2)c2ccccc21	-1%	.	4%[11.4 µM]	3.2µM*	.	1%
C[C@H](C(=O)c1ccncc1)c1ccccn1	-3%[11.5 µM]	.	6%[11.4 µM]	-2%[11.4 µM]	.	2%[11.5 µM]
COC(=O)CSc1nc2c(c(-c3ccc(C)o3)c1C#N)CCCC2	-5%	>57	2%	-12%	15*	-1%
Cc1noc(C)c1C(=O)OCC(=O)c1cc(C)n(Cc2ccccc2Cl)c1C	-4%	.	25µM*	?	>77	-5%
C[C@@H](CN1CCC(Cc2ccccc2)CC1)[C@H](O)c1ccc(O)cc1	1%	.	0%	11%	.	-1%
CCc1cc(=O)oc2cc3oc(C)c(C)c3cc12	-1%	>57	25µM*	?	i	-3%
COc1ccccc1-c1cncnc1-n1ccnc1	1%	.	-5%	-2%	.	2%
COc1cccc(-c2nc(N3CCN(C)CC3)c3ccccc3n2)c1	-4%	.	9%	.	.	-7%
Cc1cc(N2CCN(C)CC2)nc2ccc(NC(=O)c3ccc(Br)o3)cc12	-4%	.	6%	-2%[11.4 µM]	2.2*	-1%
CN1CCc2nc(N)nc(-c3nc(N)nc4c3CN(C)CC4)c2C1	0%[11.5 µM]	.	3%[11.4 µM]	4%[11.4 µM]	.	-2%[11.5 µM]
CCN(Cc1ccccc1)Cc1cc(OC)cc(OC)c1	-1%	.	5µM*	?	.	1%
CCN(CC)c1ccc(NC(=O)Nc2cccc(C(C)=O)c2)cc1	-2%	9*	-13%	-31%	>77	-8%
CCN(CC)S(=O)(=O)c1ccc(NC(=O)Cn2c(=O)oc3ccccc32)cc1	1%	>57	-6%	-4%	8.5*	3%
CC[C@@H](Nc1ncnc2nc[nH]c12)C(=O)O	-2%[11.5 µM]	.	-3%[11.4 µM]	3%[11.4 µM]	.	-1%[11.5 µM]
CC1CCCN(c2nc3ccsc3c(=O)s2)C1 (stereo unspecified)	-11%	.	25µM*	?	>77	-9%
COCCNc1ncnc2ccc(-c3ccccc3C)cc12	-2%	.	?	?	.	-3%
Cc1ccc(S(=O)(=O)N(C)Cc2ccc(-c3nnco3)cc2)cc1	3%	>57	25µM*	?	>77	0%
CCOC(=O)c1ccc(NC(=O)CSc2nc3c(c(=O)n2CC)SC(C)C3)cc1 (stereo unspecified)	-8%	.	.	.	.	-6%
COC(=O)[C@@]1(Cc2ccccc2)[C@H]2c3cc(C(=O)N4CCCC4)n(Cc4ccc(O)c(OC)c4)c3C[C@H]2CN1C(=O)c1ccccc1	-7%	.	1µM*	?	.	-4%
O=C(O)C1CCN(c2nc(-c3ccccc3)nc3c2oc2ccccc23)CC1	-2%	7.4*	-20%	10%	i	0%
SMILES	Caspase-1 inhib	PK Bst	HEK293 cAMP ctrl	TSHR ag	GBA mod	Caspase-7 inhib
O=C(NC1CCCCC1)C(c1ccco1)N(Cc1cccs1)C(=O)Cn1nnc2ccccc21 (stereo unspecified)	-1%	>57	16µM*	?	>77	1%
CCOc1ccc2nc(NC(=O)CSc3nnnn3C3CCCCC3)sc2c1	-1%	>57	23%	17%	>77	-5%
COc1ccc(-c2cn3cc(C)ccc3n2)cc1OC	-10%	1.8*	17%	12%	.	-3%
Cc1cccc(CNc2cc(-c3ccccc3C)ncn2)c1	-3%	.	?	?	.	-4%
COc1ccc(-c2noc(-c3ccccc3C(=O)NCc3ccco3)n2)cc1	-3%	>57	16µM*	?	>77	2%
CCn1c(CCCNC(=O)c2cccs2)nc2ccccc21	-3%	.	4%	2%	.	2%
N[C@H](CO)Cc1cnc[nH]1	1%	.	.	.	.	2%
